Compounds with a hit are over-represented: about 1.3% of the library has one in this group of screens.
IL1B NFkB pot: enhancers of NFkB p65 translocation in HUVEC – imaging, IL-1B stimulus, high-content imaging, primary screen | HUVEC IL-1B NFkB p65 nuclear translocation imaging | activation, % at 2 µM | 94,000 tested, 0.3% active | AID 819, 2007;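 active means activation above 40%, about the mean plus 3 SD, also judged a hit on visual image review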;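 further: percent activation is computed from the nuclear over cytoplasmic p65 intensity ratio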
LYP inh 2: PTPN22 phosphatase inhibitors, primary screen, biochemical, DiFMUP fluorescence, 2 µM; Tyrosine-protein phosphatase non-receptor type 22 (Homo sapiens), Q9Y2R2; recombinant LYP catalytic domain; inhibition, % at 2 µM; 96,000 tested, 0.21% active; AID 640, 2007;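 active means inhibition at 2 µM at or above a set limit, the screen mean plus 3 SD, cut at about 24% in these data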;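 further: 0% = DMSO with enzyme and 100% = enzyme fully blocked by orthovanadate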
Target sequence (Q9Y2R2 whole entry, looked up, the tested form may be a part): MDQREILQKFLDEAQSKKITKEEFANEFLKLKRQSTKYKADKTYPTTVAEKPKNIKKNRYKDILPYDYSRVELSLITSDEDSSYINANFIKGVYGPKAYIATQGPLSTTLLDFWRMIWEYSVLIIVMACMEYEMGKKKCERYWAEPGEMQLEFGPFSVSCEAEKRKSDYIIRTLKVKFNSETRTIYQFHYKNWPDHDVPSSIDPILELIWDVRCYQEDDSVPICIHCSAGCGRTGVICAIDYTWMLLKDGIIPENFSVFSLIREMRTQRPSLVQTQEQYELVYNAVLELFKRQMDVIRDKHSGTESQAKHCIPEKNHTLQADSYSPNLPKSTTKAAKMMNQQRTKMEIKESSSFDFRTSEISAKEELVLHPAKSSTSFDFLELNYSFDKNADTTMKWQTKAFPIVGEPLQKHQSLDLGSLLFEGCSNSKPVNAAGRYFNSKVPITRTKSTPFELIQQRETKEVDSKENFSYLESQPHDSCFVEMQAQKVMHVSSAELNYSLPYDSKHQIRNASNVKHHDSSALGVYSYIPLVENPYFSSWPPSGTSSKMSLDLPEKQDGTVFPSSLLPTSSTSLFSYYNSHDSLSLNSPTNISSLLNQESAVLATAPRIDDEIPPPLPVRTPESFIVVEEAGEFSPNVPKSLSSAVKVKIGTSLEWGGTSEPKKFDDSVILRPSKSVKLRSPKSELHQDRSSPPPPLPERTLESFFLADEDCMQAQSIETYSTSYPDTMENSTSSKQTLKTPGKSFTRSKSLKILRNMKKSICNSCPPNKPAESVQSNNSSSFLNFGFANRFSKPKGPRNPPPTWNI
NFkB transloc inh: inhibitors of IL-1B driven NFkB p65 nuclear import, primary screen, imaging, HUVEC, IL-1B stimulus, high-content imaging | HUVEC IL-1B NFkB p65 nuclear translocation imaging | inhibition, % at 2 µM | 94,000 tested, 0.43% active | AID 796, 2007;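 active means inhibition above about 30% together with a positive call from visual inspection of the well image, limit read from the data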;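 further: nuclear over cytoplasmic p65 intensity ratio measured by imaging; 0% = IL-1B stimulated DMSO wells and 100% = unstimulated DMSO wells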
HUVEC tox IL1B: cytotoxicity in IL-1B stimulated HUVEC, primary screen, cytotoxicity control for IL-1B NFkB translocation project, imaging, Hoechst nuclear count, IL-1B stimulus; HUVEC cell count loss; cell count reduction, % at 2 µM; 94,000 tested, 0.41% active; AID 845, 2007;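 active means cell count reduction more than 3 SD above the screen-wide mean, cut at about 70% in these data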;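 further: normalized per plate to untreated control cells as the no-loss baseline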
LYP act: LYP phosphatase activators, primary screen, biochemical, DiFMUP fluorescence, 2 µM; Tyrosine-protein phosphatase non-receptor type 22 (Homo sapiens), Q9Y2R2; recombinant LYP; 0 = plate median, 100 = signal doubled; activation, % at 2 µM; 96,000 tested, 0.11% active; AID 697, 2007;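 active means activation at 2 µM above a set limit, the mean plus 5 SD, cut at about 37% in these data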
Starred values were filed as active, the others as inactive; . = no result shown.

SMILES | IL1B NFkB pot | LYP inh 2 | NFkB transloc inh | HUVEC tox IL1B | LYP act
CN(c1ccc(C(=O)Nc2ccccc2C(=O)N2CCCC2)cc1)S(C)(=O)=O | 0 | 4 | 0 | 82* | -6
COC(=O)C1=C(C)NC(C)=C(C(=O)OC)C1C(=O)OCC(=O)N1c2ccccc2CC1C (stereo unspecified) | 12 | 12 | -12 | -12 | -10
CCCCC(CC)C(=O)NCc1ccccc1OC (stereo unspecified) | 101* | 8 | -101 | -9 | -9
O=C(Oc1ccccc1-c1nnco1)c1ccccc1 | 4 | 2 | -4 | -17 | 1
COc1ccc(-n2ncc3c(SCC(=O)N4CCN(c5ccccc5OC)CC4)ncnc32)cc1 | -2 | -1 | 2 | -23 | -2
CC(=O)Nc1c2c(nn1-c1ccc(C)cc1C)CSC2 | 36 | 1 | -36 | -17 | 3
CCN(CC)Cc1nc2c(c(=O)[nH]1)C1(CCCCC1)Cc1ccccc1-2 | -5 | 6 | 5 | 90* | -8
COc1ccccc1CNC(=O)c1ccccc1N | 16 | -17 | -16 | 2 | 16
O=C(CSc1ncccc1-c1nc2ccccc2[nH]1)N1CCN(c2ccccc2F)CC1 | 15 | 4 | -15 | 85* | -3
COC(=O)c1cc(S(=O)(=O)n2nc(C)c(Br)c2C)c(Cl)cc1Cl | -16 | 11 | 16 | -8 | -9
CN(C)C(=O)NCc1ccc(S(N)(=O)=O)cc1 | -7 | 1 | 7 | 87* | -2
CC(C)(C)NC(=O)c1nc2ccccc2s1 | . | 0 | . | . | -2
CC(C(=O)O)N1C(=O)/C(=C/C=C/c2ccco2)SC1=S (stereo unspecified) | 5 | 25* | -5 | -15 | -24
Cn1c(SCC(=O)NCc2ccco2)nc2ccccc2c1=O | -6 | 0 | 6 | 18 | -2
O=C(NCCc1ccncc1)C(F)(F)F | -72 | -7 | 72* | -40 | 5
Cc1cc(C(=O)NCc2ccc(S(N)(=O)=O)cc2)c(C)o1 | -12 | -15 | 12 | -26 | 14
CC1(C)Cc2c(cnn2-c2ccccc2)-c2c1c1ccccc1n2CC(O)CCl (stereo unspecified) | -13 | 3 | 13 | 91* | -5
COc1ccc(OC)c(C2C3=C(CCCC3=O)NC3=C2C(=O)CCC3)c1 | 2 | -6 | -2 | -9 | 3
Cc1ccc(CSC2=Nc3ccccc3C3=NC(CC(=O)NCc4ccco4)C(=O)N23)cc1 (stereo unspecified) | 5 | 24* | -5 | -8 | -20
CC(OC(=O)c1ccco1)C(=O)NC1CCCCC1 (stereo unspecified) | -3 | 28* | 3 | 15 | -30
CCN(CC)CC#CCC(C)(c1ccccc1)c1ccccc1 | -7 | 5 | 7 | 4 | 0
CC(=O)Nc1ccc(NC(=O)c2ccccc2CC[N+](=O)[O-])cc1 | -1 | 42* | 1 | 1 | -40
Cc1cccc(OCC(=O)O/N=C(\N)Cc2cccs2)c1 | -4 | 7 | 4 | -12 | -4
CCOC(=O)c1[nH]c2ccc(F)cc2c1NC(=O)CN1CCc2cc(OC)c(OC)cc2C1 | 48* | -6 | -48 | 5 | 4
Cc1cc(C)c(OCCCCCNCCO)c(C)c1 | 42* | -13 | -42 | -17 | 13
SMILES | IL1B NFkB pot | LYP inh 2 | NFkB transloc inh | HUVEC tox IL1B | LYP act
Cn1c(-c2ccc(C=O)s2)nc2c3ccccc3c3ccccc3c21 | -8 | 18 | 8 | 28 | -16
CCCCN(CCCC)CCNC(=O)CNC(=O)c1cccs1 | -26 | 0 | 26 | 31 | 0
Cc1cc(SCC(=O)c2ccc3c(c2)OCO3)nc2ccccc12 | -57 | -2 | 57* | -40 | 4
CCC1CCCCN1C(=O)CSc1nnc(-c2cccs2)o1 (stereo unspecified) | -97 | -11 | 97* | 86* | 9
O=C(c1cccc(F)c1)N1CCN(Cc2ccco2)CC1 | 40* | -2 | -40 | -27 | 2
CCOc1cc(N2CCOCC2)c(OCC)cc1NC(=O)CSc1cccc[n+]1[O-] | 70* | 1 | -70 | -13 | 1
O=C(CSc1nc2ccccc2c2nc3ccccc3n12)NCc1ccco1 | 0 | 30* | 0 | -13 | -25
O=C(CC1N=C2c3ccccc3N=C(SCc3ccc(F)cc3)N2C1=O)NCc1ccco1 (stereo unspecified) | 0 | 19 | 0 | 1 | -14
O=C(c1ccc(Cl)c(S(=O)(=O)NCc2ccco2)c1)N1CCN(c2ccc(F)cc2)CC1 | -36 | 1 | 36* | -6 | 2
CCn1c(SCc2ccc(C)cc2)nnc1-c1cnccn1 | 63* | -6 | -63 | -1 | 2
Cc1ccccc1OCC(=O)OC1CCN(C)CC1 | 6 | 0 | -6 | -15 | 2
Cc1noc(C)c1CSc1nc2sc(C)c(C)c2c(=O)n1-c1ccccc1 | -5 | 7 | 5 | -2 | -5
C=C(Cl)COc1cc(C)cc2oc(=O)cc(CC)c12 | -47 | -3 | 47* | -1 | 5
COc1cc2[nH]c(=O)n(Cc3ccc(C(=O)NCCCN4CCN(C)CC4)cc3)c(=O)c2cc1OC | 1 | -5 | -1 | 20 | 5
CC(C)N(CCc1ccncc1)C(=O)Nc1ccc(Cl)c(Cl)c1 | 43* | -12 | -43 | 7 | 9
COCCN(CC(=O)NCc1ccccc1)C(=O)CCC(=O)Nc1nccs1 | 41* | -4 | -41 | 2 | 3
CCCCN(C(=O)CSc1nnc(Nc2ccc(C)c(C)c2)s1)c1c(N)n(Cc2ccccc2)c(=O)[nH]c1=O | 6 | 26* | -6 | -23 | -25
CCCc1nnc(SCC(=O)N2CCOCC2)n1C | -10 | 8 | 10 | 5 | -6
O=C(CSc1nc2ccccc2c(=O)[nH]1)Nc1ccc(S(=O)(=O)N2CCCC2)cc1 | -31 | 7 | 31* | 11 | -8
O=C(NCCc1nc2ccccc2[nH]1)c1ccc(F)cc1 | 13 | 8 | -13 | 92* | -11
CCc1c(C)c2c(C)nn(-c3ccccc3)c2oc1=O | 4 | 0 | -4 | -26 | -2
O=C(CCc1nc2cccnc2n1Cc1ccccc1)NCCc1ccc(Cl)cc1 | -1 | 6 | 1 | -11 | -5
Cc1ccc2nc(NC(=O)c3cccc(-c4cc5ccccc5oc4=O)c3)sc2c1 | 11 | 26* | -11 | 20 | -22
CC(C)(CS(=O)(=O)[O-])NC(=O)CC[N+](C)(C)CCO | -9 | 2 | 9 | -21 | -2
Cc1ccc(-n2nc3c(c2NC(=O)c2ccc4c(c2)OCO4)CSC3)cc1 | -97 | -6 | 98* | 93* | 1
CC(NC(=O)COC(=O)CCNC(=O)c1ccco1)C12CC3CC(CC(C3)C1)C2 (stereo unspecified) | 63* | 0 | -63 | -44 | 0
